In all, about 300,000 compounds went through this assay and about 1,700 (0.57%) were called active. About 2% were inconclusive and are not listed.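 The calls were made as follows: active = growth inhibition above about 58% in most replicates (limit read from the data, passing the limit was not always enough); inconclusive = exactly half the replicates above a set limit; inactive = most replicates below a set limit.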 The sample as a whole holds a higher share of actives than the screen did.
Test: Candida growth reduction under fluconazole – CaCi-2 strain, Alamar Blue fluorescence, primary screen (AID 1979);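 also: all wells also contain fluconazole at 8 µg/ml as a sub-toxic cotreatment; 0% = median of DMSO wells and 100% = median of geldanamycin control wells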
Conditions: C. albicans CaCi-2 (fluconazole-resistant clinical isolate) + fluconazole, 48 h, stronger effect = higher value, concentration not given here

**Q.** Which growth inhibition does the source give for `CSCc1nnc(NC(=O)c2ccc(S(=O)(=O)N3CCCCC3C)cc2)o1` (stereo unspecified) here?
**A.** Its growth inhibition is 8.82% (inactive).

**Q.** Which growth inhibition does the source give for `Oc1ccc(N=Nc2nccs2)c(O)c1` here?
**A.** The growth inhibition was 85.9% (active).

**Q.** For `COc1ccc(N/N=C2/CCCCC2=O)cc1`, which growth inhibition is on record?
**A.** Its growth inhibition is -21.7% (inactive).

**Q.** With `Cc1cccc(COc2ccccc2/C=N/Nc2ccc([N+](=O)[O-])cc2)c1` as the molecule, how does the growth inhibition read?
**A.** The growth inhibition was 91.8% (active).

**Q.** For `O=C(c1cn2ccccc2n1)N1CCc2c([nH]c3ccccc23)C1c1ccccn1` (stereo unspecified), which growth inhibition is on record?
**A.** Its growth inhibition is -2.25% (inactive).

**Q.** For `Cc1cc(C(=O)NNC(=S)Nc2ccccc2C)cs1`, which growth inhibition is on record?
**A.** Its growth inhibition is 1.21% (inactive).

**Q.** Which growth inhibition does the source give for `O=C(CSC1=NS(=O)(=O)c2cc(F)ccc2N1)Nc1ccccc1F` here?
**A.** The growth inhibition was 5.53% (inactive).

**Q.** With `O=C(NNC(=O)c1ccc(Cl)cc1Cl)c1cccs1` as the molecule, how does the growth inhibition read?
**A.** Its growth inhibition is -3.73% (inactive).

**Q.** With `Cc1ccc(C)c(N2CCN(C(=O)Cn3ncn4cccc4c3=O)CC2)c1` as the molecule, how does the growth inhibition read?
**A.** Its growth inhibition is -9.35% (inactive).

**Q.** Which growth inhibition does the source give for `CC(=O)Nc1cccc(C(=O)OCC(=O)c2ccc3c(c2)OCO3)c1` here?
**A.** The growth inhibition was 4.88% (inactive).

**Q.** With `O=C(Nc1ccccc1F)c1ccc2c(c1)OCO2` as the molecule, how does the growth inhibition read?
**A.** The growth inhibition was -5.7% (inactive).

**Q.** For `CC(=O)c1sc(N)nc1C`, which growth inhibition is on record?
**A.** The growth inhibition was -4.24% (inactive).

**Q.** For `O=[N+]([O-])c1ccc(O)c(/C=N/Nc2ccccc2[N+](=O)[O-])c1`, which growth inhibition is on record?
**A.** The growth inhibition was -1.45% (inactive).

**Q.** With `CN(CC(=O)Nc1cccc(F)c1)C(=O)C1=COCCO1` as the molecule, how does the growth inhibition read?
**A.** The growth inhibition was -19.9% (inactive).

**Q.** Which growth inhibition does the source give for `COC(=O)N/N=C/c1c[n+]([O-])c2ccccc2[n+]1[O-]` here?
**A.** The growth inhibition was 12.4% (inactive).

**Q.** Which growth inhibition does the source give for `COC(=O)c1ccc(SCc2ccccc2)nc1` here?
**A.** Its growth inhibition is 13.7% (inactive).

**Q.** Which growth inhibition does the source give for `CSCCC(NS(=O)(=O)c1ccc(C)cc1)C(=O)NCCc1c[nH]c2ccccc12` (stereo unspecified) here?
**A.** The growth inhibition was -6.21% (inactive).

**Q.** Which growth inhibition does the source give for `Cc1nc2sc3c(c2c(=O)n1NC(=O)CCl)CCCC3` here?
**A.** Its growth inhibition is 9.31% (inactive).

**Q.** With `Cc1cc(NC(=O)CCS(=O)(=O)c2ccc(F)cc2)no1` as the molecule, how does the growth inhibition read?
**A.** Its growth inhibition is -4.39% (inactive).

**Q.** For `COc1ccc(C(=O)C2CCCN(Cc3ccc4nonc4c3)C2)c(C)c1` (stereo unspecified), which growth inhibition is on record?
**A.** Its growth inhibition is 3.47% (inactive).

**Q.** For `Cc1ccc(NN=C2C(=O)OC(C)(C)OC2=O)c(C)c1`, which growth inhibition is on record?
**A.** The growth inhibition was -5.58% (inactive).

**Q.** With `COc1ccc(OC)c(NC(=O)c2ccc3c(c2)C(=O)N(c2ccc(OC(C)=O)cc2)C3=O)c1` as the molecule, how does the growth inhibition read?
**A.** The growth inhibition was 0.417% (inactive).

**Q.** Which growth inhibition does the source give for `NC(N)=N/N=C/c1ccc(OCc2ccc(Cl)cc2Cl)cc1` here?
**A.** The growth inhibition was 123% (active).

**Q.** For `CCOc1cc(/C=N/NC(=O)c2cccc(S(=O)(=O)N3CCOCC3)c2)ccc1OCC(=O)N(C)C`, which growth inhibition is on record?
**A.** Its growth inhibition is 3.22% (inactive).

**Q.** Which growth inhibition does the source give for `O=C(Nc1ccccc1Cl)/C(Cl)=C(\Cl)S(=O)c1ccccc1` (stereo unspecified) here?
**A.** The growth inhibition was 81.7% (active).

**Q.** With `C=CCn1c(COc2ccc(F)cc2)nnc1SCC(=O)Nc1cccc(S(N)(=O)=O)c1` as the molecule, how does the growth inhibition read?
**A.** The growth inhibition was 94.6% (active).

Source: PubChem BioAssay AID1979 (Broad Institute, 2009)
